PubChem BioAssay (NCI)
Compounds without any hit were thinned out: in the full panel of roughly 79,000, 15% have a hit. Active and inactive are the calls of the source. Rule as the data show it: active = growth inhibition above about 70%; inactive = the rest. Where a SMILES comes first, the peptide text is derived from it. [ ]: non-standard residue; d: D form. pGlu = O=C1CC[CH](C(=O)O)N1

Test: NCI Yeast Anticancer Drug Screen. Data for the bub3 strain (AID 167)
Conditions: S. cerevisiae bub3 mutant strain, at 50.0 µM, active compounds read high
Summary of the method: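 Readout: yeast growth inhibition, expressed relative to vehicle-only wells. The test organism is a mutant strain from a panel with lesions in DNA repair or checkpoint genes.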

| Structure (SMILES) | growth inhibition |
| --- | --- |
| N/N=C(/c1ccc(Cl)cc1)N1CCOCC1 | -18% (inactive) |
| CCN(CC)CN1C(=O)C2C3C=CC(C2C1=O)C1C2C(=O)N(CN(CC)CC)C(=O)C2C31 (stereo not given) | -47.5% (inactive) |
| Cc1ccc(C)c(NC(=O)CCC(=O)C(C#N)c2nc3ccccc3s2)c1 (stereo not given) | 3.7% (inactive) |
| CCOC(=O)C(NC(N)=O)C(=O)OCC | 21.9% (inactive) |
| CC(NC(=O)C(Cc1cnc[nH]1)NC(=O)C1CCC(=O)N1)C(N)=O (stereo not drawn) ([pGlu]-His-Ala-NH2; configuration not given here) | -12.7% (inactive) |
| CC(=O)Nc1c(C)cccc1[N+](=O)[O-] | 2.8% (inactive) |
| CCCC(C)C1(CCC)C(=O)N=C(N)N=C1N (stereo not given) | -2.8% (inactive) |
| CC(=O)C1=C(O)C(Cc2ccccc2)NC1=O (stereo not given) | -18.4% (inactive) |
| CC(=O)OC1CCC2C(C)(CCC3C2(C)CCC2(C)C4CC(C)(C)CCC4(C)CCC32C)C1C (stereo not given) | -0.05% (inactive) |
| COC(=O)c1ccccc1C(=O)c1ccccc1 | -5.95% (inactive) |
| COc1c2c(cc3c(CCc4ccccc4)cc(=O)oc13)CCC(C)(C)O2 | -5.75% (inactive) |
| CCOC(=O)C(=O)N1Cc2cc3c(cc2C2CC(O)C(O)CC21)OCO3 (stereo not given) | 2.85% (inactive) |
| OC1=CC(C2CCCCC2)CC(O)=C1 (stereo not given) | -59.5% (inactive) |
| c1ccc(-c2csc3[n+]2CCN3)cc1 | 2.8% (inactive) |
| NNC(=O)CNC(=O)c1ccccc1 | 0% (inactive) |
| CCOC(=O)CC1(C)c2nc(NC(C)=O)sc2Cc2sc(NC(C)=O)nc21 | -2.4% (inactive) |
| CON(C)c1nc(N(C)C)nc(N(C)C)n1 | 1.8% (inactive) |
| Nc1cc2[nH]cnc2c(=O)[nH]1 | 7.9% (inactive) |
| COCCNc1cncc(C(N)=O)c1 | 2.45% (inactive) |
| Nc1nc(N)[n+]([O-])c(N)c1NCO | -14% (inactive) |

| Structure (SMILES) | growth inhibition |
| --- | --- |
| COc1ccc(/C=C(\C2=NC(=O)CS2)c2nc3ccccc3[nH]2)cc1 | -20.4% (inactive) |
| Cc1ccc(-c2c(C#N)c(-c3ccccc3)c(C#N)c(=O)n2NS(=O)(=O)c2ccc(C)cc2)cc1 | 18.2% (inactive) |
| CN(Nc1ccnc(=O)[nH]1)c1ccccc1 | -2.7% (inactive) |
| COc1ccc(-c2c3c([nH]c(=S)c2C#N)CCC3)cc1 | 28.7% (inactive) |
| CCOC(=O)C(C(=O)OCC)C(=O)c1cc(OC)c(OC)c(OC)c1 | 2.55% (inactive) |
| CN1C/C(=C\C=C\c2ccccc2)C(=O)/C(=C/C=C/c2ccccc2)C1 | 11.2% (inactive) |
| C=C1C(=O)O[C@H]2[C@H]1[C@@H](OC(=O)C=C(C)C)CC1=C[C@@H](C[C@@]3(C)O[C@@H]23)OC1=O | -2.6% (inactive) |
| C/C(=C/CNc1ncnc2c1ncn2CCC(=O)O)CO | 1.7% (inactive) |
| O=c1[nH]c(=O)n(C2OC(CO)C(O)C2O)cc1OCc1ccccc1 (stereo not given) | -6.6% (inactive) |
| C/C(=N/O)c1c[n+]([O-])ccn1 | 4.7% (inactive) |
| COc1ccc2oc(=N)c(C(N)=S)cc2c1 | 7.9% (inactive) |
| Cn1c(-c2ccccc2)c2c(=O)oc3ccccc3c2c1-c1ccccc1 | 8.25% (inactive) |
| O=[N+]([O-])c1ccc(C=Nc2ccccc2)cc1 | 1% (inactive) |
| COc1cc([N+](=O)[O-])cc2c1OC1(C=C2)Oc2ccccc2N1C (stereo not given) | -22.9% (inactive) |
| COc1ccc2nc3cc([N+](=O)[O-])ccc3c(Nc3ccc(S(=O)(=O)N=C(N)N)cc3)c2c1 | 38.8% (inactive) |
| CN(C)c1ccc(N=Nc2ccc(S(=O)(=O)O)cc2)cc1.CN(C)c1ccc(N=Nc2ccc(S(=O)(=O)O)cc2)cc1.[NH-]C1CCCCC1[NH-].[Pt+2] | 15.6% (inactive) |
| CC1c2ncnc(N)c2CN1C(=O)c1ccccc1 (stereo not given) | 6.75% (inactive) |
| CC(=O)c1cccc(C(C)=O)c1N=Cc1ccc(Cl)cc1 | -18.1% (inactive) |
| O=C(/C=C\c1ccccc1)c1ccc(-c2ccc([N+](=O)[O-])cc2)cc1 | 4.8% (inactive) |
| CC(NC(=O)OC(C)(C)C)C(=O)C(N)=O (stereo not given) | 8.25% (inactive) |
